# Source: PubChem (National Center for Advancing Translational Sciences (NCATS))
# KB-V1 cytotox: qHTS assay for MDR1-selective chemotherapeutics: Primary screen using the drug-selected MDR subline cells KB-V1; KB-V1 MDR cells viability, CellTiter-Glo, 72 h; Potency, µM (titrated, usually from 46.1 µM), hits mostly cytotoxic; hit rate 3.4% among 400,000; AID 1347076, 2019; note: nearly all actives have a fitted effect of over 60% in size
#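 Cytotoxicity toward P-gp-expressing KB-V1 cells was determined as loss of CellTiter-Glo luminescence after 72 h at 37 degrees C. Compounds were tested in quantitative HTS format across a concentration range, with curves fitted to normalized data.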
# HT1080 IDH1KD tx: qHTS for induction of synthetic lethality in tumor cells producing 2HG: qHTS for the HT-1080-IDH1KD cell line; HT-1080 IDH1 knockdown viability, ATP luminescence, 48 h; Potency, µM (highest dose often 46.1 µM), without a hit: top-dose activity, negative = toxicity, usual class: cytotoxic; hit rate 2% among 360,000;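 note: 0% = DMSO wells and -100% = cell-free medium wells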
#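 CellTiter-Glo luminescence after 48 h compound exposure at 37 degrees C of IDH1-knockdown HT-1080 cells in 5% FBS RPMI. %Activity scaled between DMSO wells and cell-free media wells, with curves fitted and assigned curve classes.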
# DT40 TDP1 CPT: qHTS for Inhibitors of human tyrosyl-DNA phosphodiesterase 1 (TDP1): qHTS in cells in presence of CPT. chicken DT40 Tdp1-/-;hTDP1 cells + 20 nM CPT, ATP luminescence, 48 h. Potency, µM (series often up to 46.2 µM), for the others: at the highest dose activity change, negative = growth inhibition, actives largely listed as inhibitors. hit rate 12% among 420,000; note: nearly all actives have a fitted effect of over 55% in size
#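 Chicken DT40 Tdp1-/- cells complemented with human TDP1, 400 cells/well, exposed to compounds plus 20 nM camptothecin for at least 48 h at 37 C; viability read as ATP content by CellTiter-Glo luminescence.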
# HT1080-NT tox: qHTS for induction of synthetic lethality in tumor cells producing 2HG: qHTS for the HT-1080-NT fibrosarcoma cell line | HT-1080-NT fibrosarcoma viability, CellTiter-Glo ATP luminescence, 48 h | Potency, µM (top dose mostly 46.1 µM), for inactives: at the highest dose activity, negative = less viability, hits mostly cytotoxic | hit rate 1.6% among 360,000 | AID 686970, 2013;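 note: NT is the 2HG producing partner of a matched IDH1 knockdown line; 0% = DMSO-treated cells and -100% = media-only wells without cells; nearly all actives have a fitted effect of over 55% in size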
#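 750 cells/well, RPMI + 5% FBS; 2 h settle, compound pin-transfer, 48 h at 37 degrees C. CellTiter-Glo 10 min RT, luminescence. Normalized to DMSO and media-only wells.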
# TDP1 cell noCPT: qHTS for Inhibitors of human tyrosyl-DNA phosphodiesterase 1 (TDP1): qHTS in cells in absence of CPT; AID 686978, 2013; Potency, µM (doses to about 46.2 µM), inactives show top-dose activity change, negative = growth inhibition, hits mostly inhibitors; DT40 Tdp1-/- hTDP1 cells, no CPT, ATP luminescence, 48 h; hit rate 15% among 420,000; note: nearly all actives have a fitted effect of over 55% in size
#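 Luminescent ATP content (CellTiter-Glo) served as the growth readout. Knockout chicken DT40 cells expressing human TDP1 were exposed to compounds without camptothecin for a minimum 48 hr at 37 °C.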
# KB-3-1 cytotox: qHTS assay for MDR1-selective chemotherapeutics: Primary screen using the parental adenocarcinoma cell KB-3-1. KB-3-1 viability, CellTiter-Glo ATP luminescence, 72 h. Potency, µM (series often up to 46.1 µM), most hits filed as cytotoxic. hit rate 1.4% among 400,000; note: nearly all actives have a fitted effect of over 60% in size
#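 Cells are dispensed, compounds pinned in, plates held at 37 °C for 72 h, then CellTiter-Glo is added and luminescence read after 10 minutes. Cell line: parental KB-3-1 in phenol-red-free DMEM, 10% FBS.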
# Starred values were filed as active, the others as inactive; i = inactive; ? = inconclusive; nt = no result given; [ ] = dose if it differs, or a comment. An excerpt weighted towards active compounds, which were near 19% of everything screened. Calls come from the whole dose curve; as a rule, active = well fitted curve in the direction sought with a large enough effect; inconclusive = small, poorly fitted or top-dose-only effect, or another doubt; inactive = no such curve, though single readings can be large; an effect the other way counts as inactive or inconclusive. Unless noted, % is set by controls: 0 for no effect and ±100 for the full control effect; potency is the fitted concentration of half-maximal effect.
SMILES,KB-V1 cytotox,HT1080 IDH1KD tx,DT40 TDP1 CPT,HT1080-NT tox,TDP1 cell noCPT,KB-3-1 cytotox
Cc1ccc(S(=O)(=O)c2c(N)n(CCN3CCOCC3)c3nc4ccccc4nc23)cc1C,i,-3%,-3%,-7%,-4%,i
O=S(=O)(NCCSc1nc2ccccc2o1)c1ccccc1,i,4%,16µM*,2%,16µM*,i
O=c1c2oc3ccccc3c2n(Cc2ccc(Cl)cc2)c(=O)n1Cc1ccccc1,?,nt,?,nt,?,i
Cc1cc(NO)nc(-c2ccc(Br)cc2)n1,i,-8%,-22%,10µM*,-38%,i
COc1ccc(NC(=O)c2ccco2)cc1NC(=O)c1cc(Cl)ccc1OC,nt,nt,-11%,nt,-24%,nt
O=C(O)c1cccc(Nc2ccnc(Nc3cccc(C(=O)O)c3)n2)c1,i,10%,-6%,0%,34%,i
COc1cc(CNC2CCCC2)cc(Br)c1OCC(=O)Nc1ccccc1C,i,-1%,-9%,-6%,-25%,i
Cc1ccc(CNC(=O)CCCN2C(=O)COc3ccc(C)cc32)cc1,i,nt,?,nt,?,i
CCOc1cc(/C=C(/NC(C)=O)C(=O)O)cc(Cl)c1OCc1ccc(Br)cc1,?,-1%,0%,0%,13%,i
CC(C)COc1cccc(C(=O)N(CC(=O)Nc2ccccc2C(F)(F)F)Cc2ccco2)c1,i,-15%,?,-3%,18µM*,i
CSc1ccc(N2CCN(CCCNC(=O)Nc3ccccc3F)CC2)cc1,?,-1%,?,7%,?,i
Cc1noc(C)c1COc1ccc(CC(=O)NCCc2ccccn2)cc1,i,13%,-8%,?,?,i
O=[N+]([O-])c1ccc(N2CCN(C(=S)Nc3ccc(F)cc3F)CC2)cc1,?,-3%,6.5µM*,-13%,8.2µM*,i
CCc1cc(C(=O)N2CCCC(C(=O)c3ccc(OC)c(F)c3)C2)n(C)n1 (stereo not given),i,-7%,?,16%,?,i
CC1=C(C(=O)OCC(C)C)C(c2ccc(F)cc2)NC(=O)N1 (stereo not given),i,2%,-17%,0%,-24%,i
CCOC(=O)C1(Cc2ccccc2)CCCCCC1=O (stereo not given),i,8%,?,9%,?,i
CCN1/C(=C2/SC(=S)N(NC(C)=O)C2=O)Sc2ccc(Cl)cc21,i,1%,?,5%,18µM*,i
CC1CCCCC12NC(=O)N(CC(=O)Nc1ccc3[nH]c(=O)[nH]c3c1)C2=O (stereo not given),i,4%,2%,3%,-4%,i
CSCCC(c1nc2ccccc2[nH]1)n1c(-c2cc(C(F)(F)F)cc(C(F)(F)F)c2)nc2ccccc21 (stereo not given),?,21µM*,?,33µM*,16µM*,i
CC(C)CC1C(=O)N(Cc2cn(CCC3OCCO3)nn2)CCS(=O)(=O)N1Cc1ccc(-c2ccccc2)cc1 (stereo not given),15µM*,-27%,18µM*,?,21µM*,?
CCOC(=O)Cn1c(=NC(=O)CC)sc2c(C)cc(C)cc21,i,7%,1%,20%,-6%,i
CCN(CC)c1ccc(/C=N/Nc2nn[nH]n2)cc1,i,0%,?,-13%,12µM*,i
CC(=O)/C(CN1CCCCC1)=N\O,i,-1%[9.24 µM],2%,14%,7%,i
[N-]=[N+]=NCCN1CCN(CCc2ccccc2)CCC1=O,?,0%,3%,9%,-1%,i
Cc1nc(SCC(=O)Nc2c(C)n(C)n(-c3ccccc3)c2=O)n[nH]1,i,7%,-10%,11%,-5%,i
SMILES,KB-V1 cytotox,HT1080 IDH1KD tx,DT40 TDP1 CPT,HT1080-NT tox,TDP1 cell noCPT,KB-3-1 cytotox
COc1cc2ncc(C(=O)c3ccc(C)cc3)c(N3CCCCC3)c2cc1OC,i,nt,12µM*,nt,12µM*,i
O=C(NCCCN1CCN(c2ccc(F)cc2)CC1)NC12CC3CC(CC(C3)C1)C2,i,15µM*,16µM*,16µM*,21µM*,i
CC(C)S(=O)(=O)N1CCN(c2ccnc3cc(Cl)ccc23)CC1,?,-4%,?,-4%,?,i
N#Cc1ccc(OCC(O)CN2CCN(CC(O)COc3ccc(C#N)cc3)CC2)cc1 (stereo not given),?,4%,?,8%,26µM*,i
CCN(Cc1nc2cc(Cl)ccc2c(=O)[nH]1)C(=O)c1nn(C)c(=O)c2ccccc12,18µM*,-4%,-24%,-12%,?,i
O=C(CC1C(=O)NCCN1Cc1c(F)cccc1Cl)NCCCn1cccn1 (stereo not given),?,9%,-4%,13%,1%,i
CNc1ccccc1C(C)(C)c1cc(C)[nH]n1,i,-10%,16µM*,-1%,?,i
COc1ccc(C(=O)CN2CCN(S(=O)(=O)c3ccc(F)cc3)CC2)cc1,i,nt,?,nt,-20%,i
O=C(Nc1ccc2c(c1)OCCO2)C(c1ccccc1)n1c(=O)c(-c2ccco2)nc2ccccc21 (stereo not given),i,-13%,4.1µM*,-18%,?,i
CCOCC(=O)Nc1ccc(S(=O)(=O)N2CCC(c3nc4ccccc4[nH]3)CC2)cc1,i,-1%,-24%,-5%,?,i
O=C1/C(=C\c2ccc(Br)o2)SC(=Nc2ccccc2)N1c1ccccc1,9.2µM*,0%,-6%,4%,?,i
COc1ccc(-n2c(-c3ccc(Br)cc3)c[n+]3c2CCc2ccccc2-3)cc1,i,16µM*,1.6µM*,?,0.92µM*,2.6µM*
